Experimental data published in PubChem BioAssay (NCATS).
Inconclusive results are not listed. Calls of active or inactive are those of the source. Calls come from the whole dose curve; as a rule, active = well fitted inhibition curve with a large enough effect; inconclusive = small, poorly fitted or top-dose-only effect; inactive = flat fitted curve, though single readings scatter.

biological target: Tyrosyl-DNA phosphodiesterase 1 (Homo sapiens) (UniProt Q9NUW8); assay: Confirmation Assay for Inhibitors of Tyrosyl-DNA Phosphodiesterase (TDP1) (AID 489007); conditions: recombinant human TDP1 enzymatic activity, dose-response; note: nearly all actives have a fitted effect of over 40% in size
Sequence (Q9NUW8 whole entry, looked up): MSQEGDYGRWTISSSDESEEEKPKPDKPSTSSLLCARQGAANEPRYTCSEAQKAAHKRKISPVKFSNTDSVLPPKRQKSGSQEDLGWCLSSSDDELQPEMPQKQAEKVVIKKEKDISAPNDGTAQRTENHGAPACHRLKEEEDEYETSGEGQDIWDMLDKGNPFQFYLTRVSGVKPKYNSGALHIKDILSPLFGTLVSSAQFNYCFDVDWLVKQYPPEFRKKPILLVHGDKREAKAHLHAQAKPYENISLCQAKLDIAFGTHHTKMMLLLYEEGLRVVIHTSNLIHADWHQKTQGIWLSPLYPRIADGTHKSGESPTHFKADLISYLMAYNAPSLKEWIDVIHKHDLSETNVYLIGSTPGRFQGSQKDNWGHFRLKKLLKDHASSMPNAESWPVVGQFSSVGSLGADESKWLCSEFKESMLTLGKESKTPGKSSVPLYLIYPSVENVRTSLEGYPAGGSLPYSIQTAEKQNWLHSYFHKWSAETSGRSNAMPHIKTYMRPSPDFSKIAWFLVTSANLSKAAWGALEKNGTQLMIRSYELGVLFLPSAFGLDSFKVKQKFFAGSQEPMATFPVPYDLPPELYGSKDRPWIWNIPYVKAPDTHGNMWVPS
Method in brief: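 Confirmation of primary-screen follow-ups in a qHTS format. Substrate cleavage by Tdp1 (1 nM) of a 3'-phosphotyrosine-FITC, 5'-biotin oligo (15 nM) was monitored as decreased AlphaScreen signal after a 5 min room-temperature reaction.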
Potency is the fitted concentration of half-maximal effect.

Potency, active:
Cn1nnnc1SCC(=O)Nc1ccccn1 7.08 µM, CC(=O)Nc1ccc2c(COC(=O)CC3Sc4ccccc4NC3=O)cc(=O)oc2c1 (stereo not drawn) 15.8 µM, O=C(N/N=C/c1cccc(Br)c1)c1ccc(Br)cc1 50.1 µM, Nc1cc([N+](=O)[O-])ccc1N1C(=O)CCCC1=O 15.8 µM, c1ccc(N2N=C(c3cccs3)CC2c2ccco2)cc1 (stereo not drawn) 112 µM, Cc1nc(SCC(=O)O)c(C#N)c2c1CCCC2 8.91 µM, Cc1ccc(-c2nc3c(c(SCC(=O)Nc4cccc(C(=O)O)c4)n2)Cc2cccc(C)c2O3)cc1 4.08 µM, CCCCC(=O)Nc1ccc(C(=O)NNC(=O)CCc2ccccc2)cc1 100 µM, Cc1ccc(S(=O)(=O)N2CCCCC2)cc1C(=O)Nc1ccc(S(=O)(=O)Nc2ncccn2)cc1 14.1 µM, O=C(O)C1C2C=CC3(O2)C1C(=O)N1c2ccccc2C2OCCC2C13 (stereo not drawn) 35.5 µM, O=C1CCCC(O)=C1N=Nc1ccc(C(=O)O)cc1 1.41 µM, O=C(CSc1nccc(=O)[nH]1)NCc1ccco1 31.6 µM, Cc1ccccc1NC(=O)CN1C(=O)S/C(=C\c2cccn2-c2cccc(C(=O)O)c2)C1=O 14.1 µM, CC(=O)c1ccc(NC(=O)c2noc3c2CCC3)cc1 50.1 µM, Cc1ccccc1Nc1cccc2nonc12 100 µM, Cc1ccc(CN2C(=O)N/C(=C\c3ccc(-c4ccc(C(=O)O)cc4C)o3)C2=O)cc1 7.94 µM, O=C(O)CNC(=O)CC1S/C(=N/N=C2/NC(=O)CS2)NC1=O (stereo not drawn) 89.1 µM, Cc1ccc(Oc2cc(-n3nc(C)cc3C)ncn2)cc1 112 µM, Cc1ccc(S(=O)(=O)N2CCCN(c3nc4cc(C)ccc4cc3C#N)CC2)cc1 39.8 µM, Cc1ccc(C(=O)O)cc1-c1ccc(/C=C2/NC(=O)N(c3ccccc3)C2=O)o1 7.08 µM, N#C/C(=C\c1ccc(OCc2ccc(F)cc2)cc1)C(=O)Nc1cccc(C(=O)O)c1 14.1 µM, Fc1ccc(C2CC(c3cccs3)=NN2c2ccccc2)cc1 (stereo not drawn) 15.8 µM, O=C(O)C1C2C=CC(C2)C1C(=O)NCCc1ccncc1 (stereo not drawn) 100 µM
